Source: PubChem
This is a sample that favours compounds with a hit; in the whole collection about 0.93% have one here.
HIV TAR-Tat = HIV-1 TAR-Tat binding disruption; HIV-1 TAR RNA, Tat peptide displacement FRET; hits give high values; 100,000 compounds, 0.6% hits; z-score (no concentration beside the values); active = z-score of 3 or more in at least 2 runs
CDC25B-CDK2 inh = human CDC25B-CDK2/CyclinA binding inhibition. P30305+P24941. HTRF CDC25B-CDK2/CyclinA binding, anti-His/anti-Flag; hits give high values. z-score (concentration not given with the values). 94,000 compounds, 0.72% hits. AID 1259370; in the data active = z-score above about 3.2
Starred values were filed as active, the others as inactive; . = not tested or not shown.

SMILES	HIV TAR-Tat	CDC25B-CDK2 inh
COc1ccc(CN2CSC3=C(C#N)C(c4ccc(F)cc4)CC(=O)N3C2)cc1 (configuration not stated)	0.92	3.6*
O=C(Cn1ncn2c(cc3sccc32)c1=O)N1CCCCCC1	.	-1.9
CC(C)(C)NC(=O)C1CCN(S(=O)(=O)c2cccnc2)CC1	1.4	.
Cc1nc(-c2ccccc2)sc1C(=O)Nc1sc2c(c1C#N)CCC2	17*	8.5
O=C(Cn1c(=O)oc2ccccc21)Nc1ccc(F)cc1F	0.54	.
CC1=NN(c2cccc(C(=O)O)c2)C(=O)C1	0.21	-1.1
CCN1CCN(c2cc(NCC(=O)O)c3c4c(onc24)-c2ccccc2C3=O)CC1	0.3	0.53
CCNc1cc(N(C)CCO)c2noc3c2c1C(=O)c1ccccc1-3	-0.08	-0.52
Cc1ccc(C(=O)N2CCN(c3cc(=O)n4nc(-c5ccc(C)cc5)sc4n3)CC2)cc1	0.66	.
N#CC1=C2SCN(c3ccccc3F)CN2C(=O)CC1c1ccc(Br)cc1 (configuration not stated)	-0.67	-2.4
O=C1c2ccccc2-c2onc3c(Br)cc(NCCO)c1c23	-6.3	-1.6
Cc1c(C(=O)N2CCCC2)c(S(=O)(=O)NCC2CCCO2)c(C)n1C (configuration not stated)	0.64	.
COc1c(O)cc2c(c1O)[C@@H]1O[C@H](CO)[C@@H](O)[C@H](O)[C@H]1OC2=O	1.9	.
CCOC(=O)c1nc(NCCc2ccsc2)c2ccccc2n1	0.77	.
COC(=O)c1sc2ccc(N)cc2c1OC	-2.8	5.4*
CC(C)c1nc(NC2CCCCC2)c(C#N)c2c1COC(C)(C)C2	1.5	-1.9
CC(C)CCN1C(=O)c2cc(-c3ccco3)nn2CC1(C)C(=O)NC1CCCCC1 (configuration not stated)	0.99	.
Cc1ccccc1C1CC(=O)N2CN(c3ccccc3F)CSC2=C1C#N (configuration not stated)	-1.2	5.1*
Cn1c(=O)c2c3c(sc2n2c(SCC(N)=O)nnc12)CCCC3	.	-0.4
C=C(C)/C=C1/C=CC(=O)C(C)=C1	4.5*	.
O=C(Nc1ccc(F)cc1)c1[nH]nc2c1COc1ccccc1-2	0.77	.
O=C(CSc1ccsc1[N+](=O)[O-])Nc1cc(F)ccc1F	4.2	-4.8
Cc1noc(-c2ccccc2)c1NC(=O)NCC1COc2ccccc2O1 (configuration not stated)	.	7*
CCN(CC)c1ccc(Nc2nc(-c3sc(NC(C)=O)nc3C)cs2)cc1	0.82	-0.29
Nc1cccc(C2NC(=O)CS2)c1 (configuration not stated)	0.9	10*
SMILES	HIV TAR-Tat	CDC25B-CDK2 inh
Cc1ccc2c(=O)c(C(=O)c3ccc(Cl)cc3)c[nH]c2n1	-1.7	.
Clc1cccc(-c2nnc3sc(-c4ccco4)nn23)c1	1.9	-1.3
Cc1ccc(C2CC(c3cccs3)=NN2c2nc(C)cs2)cc1 (configuration not stated)	0.36	0.01
C=CCSc1nnc(NC(=O)c2csnn2)s1	-1	-0.64
COC(=O)C1=C(C(=O)OC)SC(=C2C(=S)C(C)(C)Nc3ccccc32)S1	0.87	14*
CCOc1ccc(Nc2nc(-c3ccccn3)cs2)cc1	.	19*
CCOc1cc(C2CC(=O)N3CN(c4ccccc4)CSC3=C2C#N)cc(Br)c1O (configuration not stated)	31*	8.8*
O=C(CCCc1nc(-c2ccco2)no1)Nc1ccncc1	4.2*	-2.1
O=C(O)CCSc1ncnc2c1sc1cccc(F)c12	5.4*	-0.58
Fc1cc(F)cc(-c2noc3ncnc(NC4CCN(Cc5ccccc5)CC4)c23)c1	0.52	.
Cc1cccc(CSc2nc(-c3ccccc3)c(C#N)c(=O)[nH]2)c1	0.83	0.64
CCCN1C(=O)C2(/C(=C(/O)c3ccc(C)c(F)c3)C(=O)C(=O)N2CC2CCCO2)c2ccccc21 (configuration not stated)	-0.71	-0.53
CCN(Cc1ccccc1)S(=O)(=O)c1cc(-c2onc(C)c2C)ccc1C	1.5	.
CCCCNS(=O)(=O)c1ccc2c(c1)NC(=O)CS2	1.5	.
COc1ccc(-c2coc3cc(OCc4ccc(Br)cc4)cc(O)c3c2=O)cc1OC	-0.9	-0.86
O=C(COc1ccccc1)Nc1c(C(=O)N2CCN(C(=O)c3ccco3)CC2)oc2ccccc12	0.22	.
CCn1cc(C(=O)N2CCc3ccccc3C2)c(=O)c2cc(S(=O)(=O)N3CCC(C)CC3)ccc21	0.58	15*
CCC(=O)N1CCc2cc(Br)cc(S(=O)(=O)NCCN3CCCCC3C)c21 (configuration not stated)	.	3.4
COc1ccc2c(c1OC)C(=O)O[C@@H]2[C@H]1c2c(cc3c(c2OC)OCO3)CCN1C	4.3	-1.4
Cc1ccc(CNC(=O)Cn2ncn3c(c(-n4cccc4)c4c5c(sc43)CCCC5)c2=O)cc1	12*	0.9
Cc1c(C(=O)O)sc2ncnc(Nc3ccc(F)cc3)c12	25*	.
COc1ccc(Nc2cc(N3CCOCC3)c3noc4c3c2C(=O)c2ccccc2-4)cc1	-6.7	1.3
N#CC1=C2SCN(c3cccc(Cl)c3)CN2C(=O)CC1c1ccc(F)cc1 (configuration not stated)	-0.98	7.4*
CCOC(=O)c1c(NC(C)=O)sc(C(=O)NC2CCCCC2)c1C	.	-0.13
CCOc1cccc(-c2nc3c(c(=O)[nH]2)Cc2cc(Br)ccc2O3)c1O	4	-1.3
SMILES	HIV TAR-Tat	CDC25B-CDK2 inh
CC(C)c1nnc(NC(=O)C(=O)c2c[nH]c3ccccc23)s1	2	-1.3
O=C(CN1N=NC2C(=O)N(c3ccc(F)c(F)c3)C(=O)C21)Nc1ccccc1Cl (configuration not stated)	0.54	.
Cc1ccc([C@@H]2Nc3c(F)cccc3[C@@H]3C=CC[C@@H]32)cc1	.	-1.8
CCc1ccc(C2CC(=O)Nc3c2c(C)nn3-c2ccc3nnc(C)n3n2)cc1 (configuration not stated)	2	.
COCCNC(=O)c1c(NC(=O)c2cc(=O)c3cc(C)c(C)cc3o2)sc2c1CCCC2	0.89	-1.3
CCCCN(C)CCNS(=O)(=O)c1cc(Br)cc2c1N(C(C)=O)CC2	.	7.4*
CCCn1cnc2cc(NCc3ccc(C)cc3)ccc21	0.51	13*
O=c1c(N2CCN(C/C=C/c3ccccc3)CC2)csc2ccccc12	-2	.
O=C1NC(c2cccnc2)c2c1n[nH]c2-c1ccco1 (configuration not stated)	-5.5	8.9*
CCN(CC)CCCNCC(=O)NC1CCOC(C)(C)C1 (configuration not stated)	0.02	-0.75
Cc1cc(Cl)ccc1NS(=O)(=O)c1ccc(-c2ccc(=O)[nH]n2)s1	-0.22	.
CN(C)C(=O)Nc1ccc2snnc2c1	-0.37	1.9
CC1(C)Cc2c(sc3c2c(=O)n(Cc2ccccc2)c(=O)n3CC(=O)c2ccccc2)CO1	-1.2	-0.94
O=C(O)c1cc(Br)cc(C(=O)O)c1Cl	2.2	1.1
CC(C)NC(=O)CSc1nnc(-c2ccncc2)o1	1.3	-0.75
Nc1cc(S(=O)(=O)O)c(N)c2c1C(=O)c1ccccc1C2=O	.	-2.4
O=C(NCc1ccccc1)c1sc(=S)n2c1[nH]c(=O)c1ccccc12	8.4*	.
Cc1cc(-n2nnc3ccccc32)nc(C)n1	14*	-1.2
CCOC(=O)c1sc(=S)n(-c2ccc(C)cc2)c1N	1.4	.
O=c1c2cc3c(cc2nc2sc(Nc4cccc(Cl)c4)nn12)OCO3	0.98	-0.16
CC(O)c1nc2ccccc2[nH]1 (configuration not stated)	.	-0.4
Cn1c(=O)c2c(-c3ccccc3Br)n(-c3ccc4[nH]c(=O)[nH]c4c3)cc2n(C)c1=O	2.3	6.2*
